# Compounds without any hit were thinned out: in the full panel of roughly 79,000, 15% have a hit. A number with no mark means an inactive call. The source made the active and inactive calls. No stated cut-off is given here; in the data, active means growth inhibition above about 70%; inactive means the rest.
# Legend:
# [1] = NCI Yeast Anticancer Drug Screen. Data for the rad50 strain (AID 155);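 further: 0% = growth of vehicle-only cultures of the same strain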; details: S. cerevisiae rad50 strain growth inhibition; at 50.0 µM; hits give high values
# Method in brief: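 A DNA repair-deficient yeast mutant serves as the test organism; compound-induced growth inhibition is calculated against vehicle-treated cells.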
# [2] = NCI Yeast Anticancer Drug Screen. Data for the mec2-1 strain (AID 157); details: S. cerevisiae mec2-1 strain, at 50.0 µM, hits give high values
# Method in brief: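 Growth inhibition is read against vehicle-treated controls after compound exposure of the mec2-1 yeast strain, which is defective in DNA damage repair or cell cycle control.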
# [3] = NCI Yeast Anticancer Drug Screen. Data for the sgs1 mgt1 strain (AID 161);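 further: 0% = growth of cultures given vehicle only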; details: S. cerevisiae sgs1 mgt1 strain, at 50.0 µM, hits give high values
# Method in brief: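 Yeast cells carrying a defined DNA-repair defect were exposed to test compounds. Growth inhibition was measured relative to vehicle-treated controls.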
# [4] = NCI Yeast Anticancer Drug Screen. Data for the cln2 rad14 strain (AID 165);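 further: 0% = growth equal to vehicle treated cultures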; details: S. cerevisiae cln2 rad14 strain, at 50.0 µM, hits give high values
# Method in brief: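 Growth inhibition, relative to vehicle-treated controls, is the read-out. The test organism is a yeast strain with defined genetic alterations, cln2 rad14.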
# [5] = NCI Yeast Anticancer Drug Screen. Data for the bub3 strain (AID 167); details: S. cerevisiae bub3 mutant strain, at 50.0 µM, hits give high values
# Method in brief: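 Inhibition values come from growth of compound-treated mutant yeast normalised to vehicle-treated controls.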
# [6] = NCI Yeast Anticancer Drug Screen. Data for the mlh1 rad18 strain (AID 175); details: S. cerevisiae mlh1 rad18 strain growth inhibition; at 50.0 µM; hits give high values
# Method in brief: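 Cells of a genetically altered yeast strain, deficient in DNA damage repair, were treated with compound. Their growth was then compared with that of vehicle-treated cultures to give inhibition.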
SMILES,growth inhibition [1],growth inhibition [2],growth inhibition [3],growth inhibition [4],growth inhibition [5],growth inhibition [6]
COc1ccc2cccc(C(=O)O)c2c1,1.3%,-10.3%,-6.5%,3.35%,-15.6%,-21.6%
COC(=O)C1OC(Sc2ncnc3nc[nH]c23)C(O)C(O)C1O (stereo not drawn),3.15%,1.6%,-0.85%,17.4%,7.3%,4.9%
CCOC1(COP(=O)(OCc2ccccc2)OCc2ccccc2)COC(COP(=O)(OCc2ccccc2)OCc2ccccc2)(OCC)CO1 (stereo not drawn),-30.1%,-25.6%,-16.2%,2.2%,-3.75%,-22.8%
CCOC(=O)C(C(C)=O)C(c1ccc(N(C)C)cc1)c1ccc(N(C)C)cc1 (stereo not drawn),4%,-4.35%,-6.6%,-2.4%,3.95%,-3.4%
NC(N)=NCc1ccc2c(c1)OCO2,-28.4%,-2.95%,-1%,10.1%,-10.9%,-34.1%
COC(=O)N/N=C/c1ccccc1Cl,4.55%,-31%,-18.6%,-64.8%,-12.5%,-12.2%
Cc1ccc(S(=O)(=O)N/N=C2\C3CC4CC(C3)C2C4)cc1 (stereo not drawn),-21%,-24.1%,-12.9%,-6.5%,-6.25%,-15.2%
CC(=O)NCCSC(=O)CCCCCCCCC(=O)SCCNC(C)=O,11.8%,-0.25%,27.2%,22.1%,6.55%,6.5%
CC(C)(C)c1ccc(OCCOCCOc2ccc(C(C)(C)C)cc2S(N)(=O)=O)c(S(N)(=O)=O)c1,0.35%,-23.3%,-19.8%,9.7%,-3.5%,-6.35%
O=C(CI)Nc1ccc2oc(=O)c(C(=O)O)cc2c1,-7%,-6.05%,4.85%,-64.4%,-2.9%,-12.8%
O=C1CC(c2ccccc2)NCN1 (stereo not drawn),3.95%,1%,7.1%,2.2%,-2.4%,8.3%
COc1cc(/C=C(\C#N)c2ccccn2)cc(Br)c1O,-7.35%,5.15%,-3.9%,17.2%,25.8%,-21.6%
CCOC(=O)OC1CCC2(C)C(=CCC3C2CCC2(C)C(C(C)CCCC(C)C)CCC32)C1 (stereo not drawn),-3.95%,-19.1%,0.6%,9.5%,4.25%,-4.3%
O=c1nc(NO)cnn1C1OC(CO)C(O)C1O (stereo not drawn),13.7%,-0.2%,16.4%,-26.4%,-11.8%,11.7%
O=C1c2c(ccc3c2CCC3)CC12Cc1cc3c(cc1C2)CCC3,-33.8%,-32.5%,-22.9%,10.9%,-0.5%,-15.2%
C/C(=N\NC(=S)N1CCN(c2ccccn2)CC1)c1cccc2cccnc12,13.4%,-21.1%,-18.9%,2.4%,1.4%,-0.25%
O=[N+]([O-])c1ccc(NN=C2CN3CCN(C2)c2ccccc23)c([N+](=O)[O-])c1,35.4%,20.1%,59.8%,40.8%,40.6%,35.1%
CCOC(=O)C(=CNc1cc(OC)cc2cccnc12)C(=O)OCC,-12.8%,4.1%,0.15%,18.8%,16.1%,-11.4%
CN1CCOC(=O)C(C#N)=C1c1ccccc1,-26.5%,6.95%,-9.15%,-17%,-7.25%,-3.15%

SMILES,growth inhibition [1],growth inhibition [2],growth inhibition [3],growth inhibition [4],growth inhibition [5],growth inhibition [6]
Cc1csc(NC(=O)C2C3CCC(O3)C2C(=O)O)n1 (stereo not drawn),22.1%,-11.2%,-6.5%,10.4%,-4.95%,-12.6%
O=C(O)c1cccc(F)n1,-0.45%,2.05%,-1.8%,3.1%,-0.65%,-1.85%
COc1ccc(C(C#N)NNC(=O)c2ccccc2O)cc1OC (stereo not drawn),14.9%,0.85%,6.6%,4.2%,35.2%,-18.9%
C(=N/NC(=N/N=C/c1ccccc1)N/N=C/c1ccccc1)/c1ccccc1,28.8%,23.1%,46.6%,28.3%,5.65%,24.1%
CCCCCCC1=CC(=O)CC(=O)C1,25.9%,7.1%,16.6%,13.6%,18%,4.25%
CCOC(=O)C1C(C)=CC(=O)CC1CC (stereo not drawn),24.3%,-10.7%,14.8%,-1.05%,-3.85%,22.5%
CC1=NN(c2ccc([N+](=O)[O-])cc2)C(=O)C1,25.6%,0.25%,22.6%,6.1%,25.6%,36.9%
CC(CO)C1C[C@H](O)[C@@]2(C)CC(=O)C=C(CO)[C@@H]2C1 (stereo partly drawn),35%,22.6%,-3.55%,25.9%,-7.15%,-46%
Cn1c(=O)nc2n(C)c3ccccc3cc-2c1=O,9.95%,-12.4%,-3.95%,-6.85%,-12.7%,1.8%
OCc1ccccc1CO,-19.6%,-15%,-9.25%,13.3%,-3.75%,3.15%
COc1ccc(-c2cc(=O)c3cc(O)ccc3o2)c(OC)c1OC,8%,16%,11.4%,-6.95%,-6.5%,-10.8%
C[Si](C)(C)Oc1cc(N=NNC2=CC(=O)c3ccccc3C2=O)c(O)c2ccccc12,-0.1%,2.2%,-11.8%,-24%,7.6%,5.15%
O=S(Cc1ccccc1)c1ccccc1Cn1cccc1 (stereo not drawn),-32.8%,-39.6%,-19.6%,-18.6%,14.2%,-9.5%
COc1cc2c(cc1OC)C1CC(O)(c3nccc4cc(OC)c(OC)cc34)CCN1CC2 (stereo not drawn),21.1%,-1.8%,-3.9%,10.7%,-1.3%,-14.1%
CCC(=O)c1cc2c(cc1O)CC(C(=O)CC)c1ccccc1-2 (stereo not drawn),13.3%,6.55%,17%,-2.55%,11.2%,12.4%
c1ccc(C2=C(c3ccccc3)CSSC2)cc1,46.4%,34.6%,79.8% (active),46.6%,41.7%,93.5% (active)
CCCCCCC(=O)NC(O)C(Cl)(Cl)C(C)Cl (stereo not drawn),1.1%,-6.6%,-6.2%,-56.8%,-19.8%,4.1%
COc1cc(C2c3cc4c(cc3OC(O)C2C)OCO4)cc(OC)c1OC (stereo not drawn),-11.9%,4.85%,11.7%,-46.6%,16.1%,-4.15%
O=C(O)c1ccc(N=NC2Sc3nc4ccccc4n3C2=O)cc1 (stereo not drawn),16.7%,-13.8%,15.7%,-8.9%,11.2%,44.2%

# Reference: PubChem BioAssay (NCI)
